Compound activity deposited in PubChem BioAssay by National Center for Advancing Translational Sciences (NCATS).
KB-3-1 cytotox – qHTS assay for MDR1-selective chemotherapeutics: Primary screen using the parental adenocarcinoma cell KB-3-1 | KB-3-1 viability, CellTiter-Glo ATP luminescence, 72 h | Potency, µM (titrated, usually from 46.1 µM), actives largely listed as cytotoxic | 400,000 compounds, 1.4% hits | AID 1347075, 2019; also: % is scaled to controls: 0 for no effect and ±100 for the full control effect; nearly all actives have a fitted effect of over 60% in size
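Parental KB-3-1 viability, qHTS format: 72 h compound exposure, 37 °C; CellTiter-Glo; media-only wells and DMSO plates as controls; concentration-effect fits on corrected data.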
PINK1 modulator – A Quantitative High throughput Screen to Identify Chemical Modulators of PINK1 Expression; PINK1 immunofluorescence, high-content cytometry, 24 h; Potency, µM (series often up to 76.6 µM), inactives show at the top dose activation (PINK1 increase), usual class: activators; 410,000 compounds, 0.2% hits; active = well fitted activation curve with a large enough effect; inconclusive = small, poorly fitted or top-dose-only effect; cell line not stated here; also: % of control where 0% means no effect; nearly all actives have a fitted effect of over 65% in size
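Decision-based qHTS: stable cells, 24 h exposure to five compound concentrations, CCCP as control. Fixed cells stained for PINK1 plus nuclear, mitochondrial and cell markers, cytometer read.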
KB-V1 MDR tox – qHTS assay for MDR1-selective chemotherapeutics: Primary screen using the drug-selected MDR subline cells KB-V1; KB-V1 MDR cells viability, CellTiter-Glo, 72 h; AID 1347076, 2019; 400,000 compounds, 3.4% hits; Potency, µM (top dose mostly 46.1 µM), hits mostly cytotoxic; also: % is scaled to controls: 0 for no effect and ±100 for the full control effect; nearly all actives have a fitted effect of over 60% in size
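In this primary screen, KB-V1 cells overexpressing P-gp are incubated with library compounds (lowest to highest concentration) for 72 h at 37 degrees C before a luminescent ATP viability read.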
TSG101-PTAP inh – qHTS Assay for Iinhibitors of HIV-1 Budding by Blocking the Interaction of PTAP/TSG101; Potency, µM (highest dose often 115 µM), for the others: at the top dose activity change, negative = inhibition, usual class: inhibitors; 340,000 tested, under 10 active; Fluorescence polarization, FITC-PTAP peptide / Tsg101 binding; Tumor susceptibility gene 101 protein (Homo sapiens), Q99816; AID 493005, 2010; active = well fitted inhibition curve with a large enough effect in the main read-out, with a control signal flat, not every such curve was filed as active; inconclusive = small, poorly fitted or top-dose-only effect, or effect the other way, or a change in a side signal; inactive = no such curve, though single readings can be large or run the other way; also: % of control where 0% means no effect
Target sequence (Q99816 whole entry, looked up): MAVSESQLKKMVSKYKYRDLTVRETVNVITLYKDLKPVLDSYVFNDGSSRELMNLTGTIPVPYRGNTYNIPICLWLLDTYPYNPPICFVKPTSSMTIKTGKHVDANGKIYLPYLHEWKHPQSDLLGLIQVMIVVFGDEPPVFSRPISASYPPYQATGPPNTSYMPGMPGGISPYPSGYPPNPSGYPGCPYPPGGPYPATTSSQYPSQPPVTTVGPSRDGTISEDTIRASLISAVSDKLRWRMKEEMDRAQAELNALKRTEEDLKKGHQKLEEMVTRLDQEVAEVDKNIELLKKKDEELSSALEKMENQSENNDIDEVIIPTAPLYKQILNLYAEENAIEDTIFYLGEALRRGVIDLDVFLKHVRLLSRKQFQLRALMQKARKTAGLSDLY
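FP read-out: FITC-PTAP peptide, 50 nM final, binding Tsg101 binding domain, 10 uM final; 20 min, r.t.; 10 mM HEPES pH 7.5, 0.15 M NaCl, 0.01% Tween 20, 3 mM EDTA, 0.1 mM TCEP.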
SW480 rerep – A quantitative high throughput screen for small molecules that induce DNA re-replication in SW480 colon adenocarcinoma cells; SW480 DNA re-replication, Hoechst DNA content imaging, 48 h; Potency, µM (series often up to 46.1 µM), without a hit: top-dose re-replication activation, usual class: activators; 340,000 compounds, 1.8% hits; also: % of control where 0% means no effect; nearly all actives have a fitted effect of over 55% in size
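Quantitative HTS format with DMSO vehicle controls; 48 hr drug incubation at 37 C, then 40 min Hoechst staining and scanning imager measurement at 405 nm excitation.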
MCF10A rereplic – A quantitative high throughput screen for small molecules that induce DNA re-replication in MCF 10a normal breast cells; MCF 10A DNA re-replication, Hoechst nuclear intensity, 48 h; 350,000 compounds, 2.9% hits; AID 624296, 2012; Potency, µM (titrated, usually from 46.1 µM), without a hit: at the top dose activity, positive = re-replication, actives largely listed as activators; also: % of control where 0% means no effect; nearly all actives have a fitted effect of over 50% in size
* = called active by the depositor; [ ] = dose if it differs, or a comment. Rows were chosen to be rich in hits. Some 6.8% of all compounds tested hit in one or more screens of this group. Unless noted, calls follow the shape of the dose curve; as a rule, active = well fitted curve in the direction sought with a large enough effect; inconclusive = small, poorly fitted or top-dose-only effect, or another doubt; inactive = no such curve, though single readings can be large; an effect the other way counts as inactive or inconclusive. Potency is read from the fitted curve at half-maximal effect.

Results for CCN(Cc1ccc(OC)c(COC)c1)CC1CCCN(CCc2cccc(F)c2)C1 (centres undefined) ?
KB-3-1 cytotox: inactive; PINK1 modulator: 3%; KB-V1 MDR tox: inconclusive; TSG101-PTAP inh: 4%; SW480 rerep: inconclusive; MCF10A rereplic: 3.7µM*

How did COc1ccc(-c2nc3nc(C)cc(Nc4ccc(C(C)=O)cc4)n3n2)cc1 do in these assays?
KB-3-1 cytotox: inconclusive; PINK1 modulator: 10%; KB-V1 MDR tox: inconclusive

What do the screens show for `CCOC(=O)/C(=C\c1ccc([N+](=O)[O-])o1)NC(=O)c1ccccc1`?
KB-3-1 cytotox: inactive; KB-V1 MDR tox: inconclusive; TSG101-PTAP inh: -9%; SW480 rerep: inconclusive; MCF10A rereplic: inconclusive

What do the screens show for `O=C(NCc1ccc2c(c1)CCN2C(=O)c1ccccc1)c1ccco1`?
KB-3-1 cytotox: inactive; PINK1 modulator: 2%; KB-V1 MDR tox: inactive

What do the screens show for `CCOC(=O)c1c(NC(=O)CN2CCOCC2)sc2c1CC(C)(C)OC2`?
KB-3-1 cytotox: inactive; PINK1 modulator: 5%; KB-V1 MDR tox: inactive; TSG101-PTAP inh: -6%; SW480 rerep: 10%; MCF10A rereplic: 19%

How did CCNc1oc(/C=C/c2ccc(OCC)cc2)nc1C#N do in these assays?
KB-3-1 cytotox: inconclusive; PINK1 modulator: 5%; KB-V1 MDR tox: inactive; TSG101-PTAP inh: -1%; SW480 rerep: 3.3µM*; MCF10A rereplic: 2.6µM*

What do the screens show for `COc1cc(NC(=O)N2CCSc3ccccc32)cc(OC)c1OC`?
KB-3-1 cytotox: inactive; PINK1 modulator: 0%; KB-V1 MDR tox: inactive

How did CN(C(=O)c1ccc(-c2nn(C)c(=O)c3ccccc23)cc1)C1CCCCC1 do in these assays?
KB-3-1 cytotox: 18µM*; PINK1 modulator: 9%; KB-V1 MDR tox: 4.1µM*; TSG101-PTAP inh: 1%; SW480 rerep: -7%; MCF10A rereplic: 14%

How did COc1ccc2c(c1)OC(C)CN(CC(=O)NCc1cn[nH]c1-c1ccc(F)cc1)C2 (centres undefined) do in these assays?
PINK1 modulator: 0%

How did CCN(CC)S(=O)(=O)c1cccc(NC(=O)Nc2cccc(C(F)(F)F)c2)c1 do in these assays?
KB-3-1 cytotox: 7.3µM*; PINK1 modulator: inconclusive; KB-V1 MDR tox: 8.2µM*; TSG101-PTAP inh: 1%; SW480 rerep: inconclusive; MCF10A rereplic: 23µM*

Results for O=C(Nc1cc(Sc2nc3ccccc3s2)cc([N+](=O)[O-])c1)c1ccccc1 ?
KB-3-1 cytotox: inconclusive; PINK1 modulator: 4%; KB-V1 MDR tox: inconclusive; TSG101-PTAP inh: 2%; SW480 rerep: 2%; MCF10A rereplic: inconclusive

How did COc1cc(C(=O)NC2CCN(C)CC2)ccc1Nc1ncc2c(n1)N(C1CCCCC1)CCC(=O)N2C do in these assays?
KB-3-1 cytotox: inconclusive; PINK1 modulator: inconclusive; KB-V1 MDR tox: inactive; TSG101-PTAP inh: -3%; SW480 rerep: 1.5µM*; MCF10A rereplic: 0.65µM*

How did COc1ccc(CCNC(=O)c2ccc(Cn3c(=O)c4cccn4c4cccnc43)cc2)cc1OC do in these assays?
PINK1 modulator: 3%

What do the screens show for `COc1cc(/C=N/NC(=O)CCC(=O)Nc2ccc(Br)cc2)ccc1O`?
KB-3-1 cytotox: inactive; PINK1 modulator: 4%; KB-V1 MDR tox: inconclusive; TSG101-PTAP inh: -2%; SW480 rerep: -3%; MCF10A rereplic: -2%

How did COc1ccccc1N1CCN(C(=O)Cn2c(=O)n3nc(-c4cccc(C)c4)nc3c3ccccc32)CC1 do in these assays?
KB-3-1 cytotox: inactive; PINK1 modulator: 4%; KB-V1 MDR tox: inactive

Results for COc1ccc(CCNC(=O)Cn2nnc(-c3cccc(C(F)(F)F)c3)n2)cc1OC ?
KB-3-1 cytotox: inactive; PINK1 modulator: 2%; KB-V1 MDR tox: inactive

How did CCc1nnc(N/N=C/c2cccs2)n1N do in these assays?
KB-3-1 cytotox: inactive; PINK1 modulator: -1%; KB-V1 MDR tox: inactive; TSG101-PTAP inh: 1%; SW480 rerep: 23µM*; MCF10A rereplic: inconclusive

Results for O=C(NCc1ccco1)c1cc(-c2ccccc2)nn1CC1CC(c2cccnc2)=NO1 (centres undefined) ?
KB-3-1 cytotox: inactive; PINK1 modulator: 1%; KB-V1 MDR tox: inactive; TSG101-PTAP inh: -1%; SW480 rerep: inconclusive; MCF10A rereplic: inconclusive

How did O=C(Cc1ccccc1Cl)Nc1cccc(S(=O)(=O)N2CCCCCC2)c1 do in these assays?
KB-3-1 cytotox: inactive; PINK1 modulator: 1%; KB-V1 MDR tox: inactive; TSG101-PTAP inh: -8%; SW480 rerep: -10%; MCF10A rereplic: inconclusive

Results for Cc1cc(-n2c(SCc3ccccc3F)nc3[nH]ncc3c2=O)ccc1Cl ?
PINK1 modulator: 1%

What do the screens show for `Cc1ccc2[nH]c3c(=O)n(CC(=O)N4CCCC(C)C4)ncc3c2c1` (centres undefined)?
KB-3-1 cytotox: inactive; PINK1 modulator: 2%; KB-V1 MDR tox: inactive

What do the screens show for `COC(=O)c1sccc1NC(=S)N1CCN(c2cccc(C)c2C)CC1`?
KB-3-1 cytotox: inconclusive; PINK1 modulator: 9%; KB-V1 MDR tox: inconclusive; TSG101-PTAP inh: -2%; SW480 rerep: inconclusive; MCF10A rereplic: 4.1µM*

What do the screens show for `CC(=O)c1c(C)[nH]c(C(=O)CSc2nnc(-c3cccs3)n2Cc2ccccc2)c1C`?
KB-3-1 cytotox: inactive; PINK1 modulator: 2%[38.3 µM]; KB-V1 MDR tox: 5.8µM*; TSG101-PTAP inh: -6%; SW480 rerep: 20%; MCF10A rereplic: 21µM*

How did COc1ccc(-c2csc(C(C)(O)c3ccccc3)n2)cc1OC (centres undefined) do in these assays?
KB-3-1 cytotox: inconclusive; PINK1 modulator: -1%; KB-V1 MDR tox: 23µM*

Results for O=C(/C=C/c1ccccc1Cl)NCCc1ccccc1 ?
KB-3-1 cytotox: inactive; PINK1 modulator: -5%[38.3 µM]; KB-V1 MDR tox: 16µM*; TSG101-PTAP inh: -6%; SW480 rerep: 11%; MCF10A rereplic: 14%

What do the screens show for `CC1(C)Cc2c(c(N3CCOCC3)nc3sc4c(NN)ncnc4c23)CS1`?
KB-3-1 cytotox: inconclusive; PINK1 modulator: 2%; KB-V1 MDR tox: inconclusive; TSG101-PTAP inh: -6%; SW480 rerep: inconclusive; MCF10A rereplic: 23µM*

Results for S=c1[nH]nc(-c2cc(-c3ccccc3)n[nH]2)n1/N=C/c1ccc(Cl)cc1 ?
KB-3-1 cytotox: inactive; PINK1 modulator: 4%; KB-V1 MDR tox: inactive; TSG101-PTAP inh: 0%; SW480 rerep: -2%; MCF10A rereplic: inconclusive

What do the screens show for `CCCCNC(=O)C1CCC(Cn2c(=O)c3sccc3n(Cc3ccccc3)c2=O)CC1` (centres undefined)?
KB-3-1 cytotox: inactive; PINK1 modulator: -1%; KB-V1 MDR tox: inactive
